Measured values taken from PubChem BioAssay AID1347171 (National Center for Advancing Translational Sciences (NCATS), 2019).
Inconclusive results are not listed. A call without a number means that no potency is given here. The source made the active and inactive calls. The call rests on the fitted dose curve; in most records, active means well fitted inhibition curve with a large enough effect; inconclusive means small, poorly fitted or top-dose-only effect; inactive means no such curve, though single readings can be large or run the other way.

Assay: Orthogonal mCherry assay for qRT-PCR qHTS of selected Zika virus inhibitors
Details: Vero cells, ZIKV-mCherry infection imaging, 48-72 h; series mostly up to 32.6 µM
Text: Description: Assay Submitters (PI): Avindra Nath, Ph.D., National Institute of Neurological Disorders and Stroke (NINDS), Bethesda, MD Radhakrishnan Padmanabhan, Ph.D., Georgetown University (GU), Washington D.C. Zika Virus causes congenital defects, including microcephaly and is associated with Guillain-Barre syndrome, eningoencephalitis and myelitis in infected adult. […] Using a target-based approach, we hope to establish a screening paradigm to uncover novel, cell-active NS2B-NS3 protease (Zika Virus) specific inhibitors from NCATS' collection of small molecules using qHTS. […] Four assay panel was created to identify potential Zika Virus inhibitors. Namely, (1) GU unlinked NS2B-NS3 AMC tagged protease qHTS, (2) GU unlinked NS2B-NS3 Rhodamine tagged protease qHTS, (3) NINDS linked NS2B-NS3 AMC tagged protease qHTS, (4) NINDS linked NS2B-NS3 Rhodamine tagged protease qHTS. Inhibitors of the Zika virus primary screens are confirmed using qRT-PCR secondary assays, mCherry orthogonal assay, and Vero cells viability counterscreen. Early Translation Branch (ETB) National Center for Advancing Translational Sciences (NCATS), Rockville, MD National Institute of Health (NIH), Bethesda, Maryland
384 well ZIKV-mCherry Assay: We have developed a new orthogonal imaging assay in 384-well plate format, which uses recombinant virus ZIKV-mCherry in Vero cells. Briefly, 30 microL of Vero cells derived from a green monkey cell line, were dispensed by Multidrop Dispenser into a clear solid bottom black 384 well plate (ultracarrier, Perkin Elmer LifeSciences) at a concentration of 5,000 cells per well. The plate was incubated overnight in a CO2 incubator at 37 degrees C. Compounds were delivered as a 126 nL DMSO solution by Kalypsys pintool transfer. Following compound transfer, 10 microL of ZIKV-mCherry was added at an MOI of 1 and incubated in a CO2 incubator for 48-72 hrs at 37 degrees C. After sufficient incubation of infected cells in test plates, 8 microL of 32% PFA was dispensed into assay plates to fix cells and incubated for 20 min at room temperature. Plates were washed 3 times with PBS using BioTek EL406 microplate washer/dispenser. After washing, 30 microL of PBS with 0.01% TX-100 containing Hoechst dye was dispensed into the each well of the plates for nuclear staining. 384-well plates were imaged on an automated, widefield high content imager (INCell 2200, GE Healthcare) using a 10x/0.45 NA lens and standard DAPI (nuclear stain) and mCherry (cy5) excitation and emission filters. The TIFFs were quantitated using the canned Multi Target Analysis protocol (GE Investigator Workstation software v3.7.2). Briefly, nuclei from the DAPI channel were identified using top hat segmentation and a sensitivity setting of 96 and minimum size area of 35 microm2. A recombinant Zika viral infection was monitored in the Cy5 channel (cells) using a 2 microm collar dilation from the nuclear bitmap. mCherry objects with an average nuclear RFU intensity above 450 (3 stdev above mean negative control wells) were considered "mcherry positive" and data was analyzed by percent infection rate.

Row | SMILES | Potency
1 | CN(Cc1ccc(C(=O)O)cc1)c1ccc(OCc2c(-c3c(Cl)cccc3Cl)noc2C2CC2)nc1C(F)(F)F | 14.1 µM (active)
2 | Oc1cc2ccccc2c2ccccc12 | inactive
3 | CC1=C(C(=O)OCc2ccccc2)C(c2ccc(-c3ccccc3)cc2)NC(=O)N1CCCCCC(=O)O (centres undefined) | inactive
4 | Nc1ccn([C@@H]2O[C@H](CO)[C@@H](O)C2(F)F)c(=O)n1 | inactive
5 | COc1c(C)c2c(c(O)c1C/C=C(\C)CCC(=O)O)C(=O)OC2 | inactive
6 | Cc1ccc(-n2[nH]c(C)c(N=Nc3cccc(-c4cccc(C(=O)O)c4)c3O)c2=O)cc1C | inactive
7 | CC(C)c1onc(-c2c(Cl)cccc2Cl)c1COc1ccc(/C=C/c2cccc(C(=O)O)c2)c(Cl)c1 | 25.1 µM (active)
8 | Cc1cccc(C)c1NS(=O)(=O)c1ccc(NS(=O)(=O)c2ccc3c(c2)OCCO3)cc1 | 3.55 µM (active)
9 | Cc1cc(NC(=O)c2ccc(Cl)c(Cl)c2)ccc1-c1cc2ccccc2oc1=O | inactive
10 | Oc1cccc(-c2c3nc(c(-c4cccc(O)c4)c4ccc([nH]4)c(-c4cccc(O)c4)c4nc(c(-c5cccc(O)c5)c5ccc2[nH]5)CC4)C=C3)c1 | 7.08 µM (active)
11 | O=C1NC(=O)/C(=C/c2ccc3c(c2)OC(F)(F)O3)S1 | inactive
12 | COc1ccc(NS(=O)(=O)c2ccc(NS(=O)(=O)c3ccc4c(c3)OCCO4)cc2)cc1 | inactive
13 | CC1(C)CCC(CN2CCN(c3ccc(C(=O)NS(=O)(=O)c4ccc(NCC5CCOCC5)c([N+](=O)[O-])c4)c(Oc4cnc5[nH]ccc5c4)c3)CC2)=C(c2ccc(Cl)cc2)C1 | inactive
14 | N#CC1C(=O)Nc2scc(-c3ccc(-c4ccccc4O)cc3)c2C1=O (centres undefined) | inactive
15 | CC(C)c1ccc2c(c1)c(SC(C)(C)C)c(CC(C)(C)C(=O)O)n2Cc1ccc(Cl)cc1 | inactive
16 | Nc1ncnc2c([C@@H]3N[C@H](CO)[C@@H](O)[C@H]3O)c[nH]c12 | 14.1 µM (active)
17 | COc1cccc(-n2nc(C(=O)O)cc2-c2ccc(C3CCCCC3)c(Cl)c2)c1 | 25.1 µM (active)
18 | COc1cc2c(c(O)c1OC/C=C(\C)CC/C=C(/C)CCC=C(C)C)CN(C(CCC(=O)O)C(=O)O)C2=O (centres undefined) | inactive
19 | O=C(Nc1ccc([N+](=O)[O-])cc1Cl)c1cc(Cl)ccc1O | inactive
20 | Cc1cc2c(C(C)C)c(O)c(O)c(C=O)c2c(O)c1-c1c(C)cc2c(C(C)C)c(O)c(O)c(C=O)c2c1O | inactive
21 | CC(C)=CCc1c2c(c3occ(-c4ccc(O)c(O)c4)c(=O)c3c1O)C=CC(C)(C)O2 | inactive
22 | CC(C)c1cc(C(C)C)c(CC(=O)NS(=O)(=O)Oc2c(C(C)C)cccc2C(C)C)c(C(C)C)c1 | inactive
23 | CC[C@H](C)[C@H]1O[C@]2(CC[C@@H]1C)C[C@@H]1C[C@@H](C/C=C(\C)[C@@H](O[C@H]3C[C@H](OC)[C@@H](O[C@H]4C[C@H](OC)[C@@H](O)[C@H](C)O4)[C@H](C)O3)[C@@H](C)/C=C/C=C3\CO[C@@H]4[C@H](O)C(C)=C[C@@H](C(=O)O1)[C@]34O)O2 | inactive
24 | Cc1cc(C(C#N)c2ccc(Cl)cc2)c(Cl)cc1NC(=O)c1cc(I)cc(I)c1O (centres undefined) | inactive
